Screens deposited in PubChem BioAssay by several laboratories.
PAX8 inh HTS: lowers PAX8-driven luciferase in RMG-I cells; RMG-I TPO-luciferase reporter, SteadyGlo, 24 h; inhibition, % at 12.6 µM; 360,000 tested, 1.2% active;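 active = mean replicate inhibition at least 60% with every replicate also reaching 60%; inconclusive = only one of the two criteria is met; inactive = mean below 60% and not all replicates reaching 60%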;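 note: luciferase light reporting Pax8 driven TPO promoter activity; plate controls were median of neutral control wells for no effect and mitoxantrone controls for full effect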
CF NFkB inh: cystic fibrosis NF-kB activation inhibition; 360,000 tested, 0.86% active; KKLEB NF-kB-GFP reporter, PAF-induced, GFP fluorescence overnight; inhibition, % at 5 µM;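 active = at least 50% inhibition at 5 µM, scaled per plate between neutral and stimulator controls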;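 note: PAF is a Pseudomonas aeruginosa culture filtrate used as stimulus; plate controls were PAF-stimulated DMSO wells for no effect and unstimulated DMSO wells for full effect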
Shn3 inh set2: reduces Shn3 3'UTR luciferase signal in osteoblasts; 360,000 tested, 0.52% active; AID 588674; inhibition, % at 12.5 µM; Clone20 osteoblast Shn3 3'UTR firefly luciferase, 24 h;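 active = mean inhibition of at least 75% with every replicate also reaching 75%; inconclusive = mean inhibition at least 75% but some replicate below; inactive = mean inhibition below 75%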;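 note: 0% = median of neutral control wells and 100% = pilot-screen positive control compound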
KKLEB tox: CF airway cell cytotoxicity counter-screen; KKLEB CF airway cells viability, ATPlite luminescence, overnight; hits give low values; cells stimulated with P. aeruginosa culture filtrate; activity change (cytotoxicity), % at 5 µM; 360,000 tested, 0.36% active; AID 602141;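 active = corrected activity change at or below -50% at 5 µM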
LGR2 inh: blocks bursicon-induced cAMP signaling via Drosophila LGR2 | HEK293 LGR2, CRE-luciferase, bursicon-stimulated, 4 h | inhibition, % at 9.99 µM | 380,000 tested, 0.35% active | AID 720647;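 active = drop in luminescence signal, shown as inhibition above about 50% in the replicate tests, limit read from the data, passing the limit was not always enough; inconclusive = probably only some replicates passing the limit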;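 note: agonist challenge used bursicon conditioned medium at about half maximal strength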
EWS-Fli block: blocks EWS/Fli oncoprotein-driven transcription | A673 NR0B1-luciferase reporter, viability-normalised | inhibition, % at 12.6 µM | 350,000 tested, 0.67% active | AID 651661;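 active = mean inhibition of at least 50% after viability correction, with every replicate also passing that limit; inconclusive = mean reaches 50% but only one of two replicates passes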;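 note: firefly luciferase signal divided by Alamar Blue viability fluorescence both relative to DMSO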
Starred values were filed as active, the others as inactive; ? = inconclusive; / = no result shown. Sampled rows, rich in hits. Any-hit rate of the full collection: about 2%.

SMILES	PAX8 inh HTS	CF NFkB inh	Shn3 inh set2	KKLEB tox	LGR2 inh	EWS-Fli block
CC(C)CC#Cc1cnc2c(c1)C(=O)N([C@H](C)CO)C[C@@H](C)[C@H](CN(C)Cc1ccccc1)O2	/	/	/	/	2	-5
C[C@@H]1CCCCO[C@@H](CN(C)Cc2ccc(C(F)(F)F)cc2)[C@@H](C)CN([C@H](C)CO)C(=O)c2cc(NC(=O)Nc3ccc(F)cc3)ccc2O1	19	/	/	/	-9	3
CC(C)C#Cc1cnc2c(c1)C(=O)N([C@@H](C)CO)C[C@@H](C)[C@@H](CN(C)C(=O)Nc1cccc(F)c1)O2	23	/	/	/	13	1
O=C(C[C@H]1C[C@@H]2c3cc(NC(=O)Nc4ccccc4)ccc3O[C@@H]2[C@H](CO)O1)NCc1cccnc1	6	/	/	/	13	-3
O=C(C[C@H]1C[C@@H]2c3cc(NS(=O)(=O)c4ccc(F)cc4)ccc3O[C@@H]2[C@@H](CO)O1)NC1CCCCC1	12	/	/	/	-10	0
N#CC(=C1C=C(Br)C(=NO)C=C1Cl)c1cccc2ccccc12	19	51*	8	0	13	5
Cc1ccc(C(=O)/C=C2\NCC(C)NC2=O)cc1 (stereo unspecified)	/	0	30	2	54*	/
C[C@@H]1CCCCO[C@@H](CN(C)C(=O)Nc2ccc(F)cc2)[C@H](C)CN([C@H](C)CO)C(=O)c2cc(NS(=O)(=O)c3ccc(Cl)cc3)ccc2O1	91*	/	/	/	15	9
O=C(C[C@H]1CC[C@H]2[C@@H](COC[C@@H](O)CN2S(=O)(=O)c2ccccc2)O1)NCc1ccc2c(c1)OCO2	0	/	/	/	-11	5
CC1(C)CC(N2CCCC2)=CC(=[N+]2CCCCCC2)C1	79*	2	84	-3	-8	3
Cn1c(=N)n(CC(=O)c2ccc(F)cc2)c2ccccc21	-49	2	59	-17	-2	78*
COC1OC(COCc2ccccc2)C2OC(C)(C)OC2C1O (stereo unspecified)	104*	/	/	/	16	-7
Cc1cc(Cl)n2c(nc3ccccc32)c1C#N	55	64*	80	-31	-3	24
C[C@@H]1CCCCO[C@H](CN(C)CC2CCCCC2)[C@@H](C)CN([C@H](C)CO)C(=O)c2cc(NC(=O)Nc3cccc4ccccc34)ccc2O1	6	/	/	/	7	12
COC(=O)c1ccc(Nc2cc(C)nc3ccc(C)cc23)cc1	24	-9	7	-7	74*	19
COCOCCn1cc(CN2CCS(=O)(=O)N(Cc3ccc(-c4ccc(Cl)c(Cl)c4)cc3)C(C(C)C)C2=O)nn1 (stereo unspecified)	34	8	91*	-7	12	11
C[C@H]1CN([C@@H](C)CO)C(=O)c2cc(NS(=O)(=O)c3cccs3)ccc2O[C@@H]1CN(C)Cc1ccc2c(c1)OCO2	/	/	/	/	19	-6
C[C@@H]1CN([C@@H](C)CO)C(=O)c2cc(NC(=O)CCCN(C)C)ccc2O[C@@H]1CN(C)S(C)(=O)=O	-20	/	/	/	19	/
CC(=O)OCC(=O)[C@@]1(O)[C@H](C)C[C@H]2[C@@H]3CCC4=CC(=O)C=C[C@]4(C)[C@@]3(F)[C@@H](O)C[C@@]21C	6	69*	10	9	-18	8
CC(C)Oc1ccccc1C1CC(=O)Nc2cc3c(cc21)OCCO3 (stereo unspecified)	80*	44	77	-38	/	/
COc1ccccc1-c1cnc2c(c1)C(=O)N([C@H](C)CO)C[C@H](C)[C@H](CN(C)Cc1ccc(C(=O)O)cc1)O2	/	/	/	/	-6	5
C[C@H]1CN([C@@H](C)CO)S(=O)(=O)c2ccc(C3=CCCCC3)cc2O[C@@H]1CN(C)C(=O)c1ccncc1	/	/	/	/	3	2
C[C@@H]1CCCCO[C@H](CN(C)C(=O)c2ccccc2)[C@H](C)CN([C@@H](C)CO)C(=O)c2cc(NC(=O)CCCCCC(=O)Nc3ccccc3N)ccc2O1	1	/	/	/	18	-14
COCC(=O)Nc1ccc2c(c1)OC[C@H](C)N(C(=O)Cc1ccccn1)C[C@@H](C)[C@H](OC)CN(C)C2=O	/	/	/	/	7	3
N#CCSc1nc2cc(C(=O)N3CCCC3)ccc2c(=O)n1Cc1ccccc1	/	20	12	-14	/	/
SMILES	PAX8 inh HTS	CF NFkB inh	Shn3 inh set2	KKLEB tox	LGR2 inh	EWS-Fli block
O=C(Nc1ccc(F)cc1)Nc1ccc2c(c1)[C@@H]1C[C@@H](CC(=O)N3CCOCC3)O[C@H](CO)[C@@H]1O2	0	/	/	/	-2	7
Cn1c(-c2ccccc2)cc2onc(-c3ccccc3)c2c1=O	14	-12	39	-43	94*	81*
COc1cccc(C(=O)N/N=C(/CCC(=O)O)c2ccccc2)c1	-5	10	-6	2	/	0
CN(Cc1ccco1)c1ncnc2ccc(-c3ccccc3Cl)cc12	32	10	15	10	/	4
CN1/C(=C/c2cccc[n+]2C)Sc2ccccc21	30	-100	73	-3	9	31
COc1ccc(S(=O)(=O)Nc2ccc3c(c2)C(=O)N([C@@H](C)CO)C[C@@H](C)[C@@H](CN(C)C(=O)Nc2ccc(C(F)(F)F)cc2)OCCCC[C@@H](C)O3)cc1	35	/	/	/	11	-2
O=C(Nc1ccccc1)N1CCCCN2[C@H](C1)[C@@H](c1ccc(C#Cc3ccccc3)cc1)[C@@H]2CO	99*	/	/	/	24	4
Cc1nnc(N/N=C/c2ccccc2C(F)(F)F)n1N	85*	2	8	0	5	-6
COc1ccccc1C(=O)O/N=C(\N)c1ccccn1	7	-6	-38	-8	?	-13
C[C@@H]1CN([C@H](C)CO)S(=O)(=O)c2ccc(C#Cc3ccncc3)cc2O[C@@H]1CN(C)C(=O)C1CCCCC1	46	/	/	/	3	-1
C[C@@H]1CN([C@@H](C)CO)C(=O)Cc2cc(NC(=O)Nc3ccc(C(F)(F)F)cc3)ccc2O[C@H]1CN(C)Cc1ccc(Oc2ccccc2)cc1	94*	/	/	/	11	6
CCOc1ccc(N(C)S(=O)(=O)c2cc(-c3cc(C)no3)ccc2C(C)C)cc1	39	12	83	5	6	11
Cc1cc(C(=O)Nc2ccc3c(c2)C(=O)N(C)[C@H]2CC[C@@H](CC(=O)NCc4ccc(-c5ccccc5)cc4)O[C@H]2CO3)no1	91*	/	/	/	10	32
C[C@H]1CN([C@@H](C)CO)C(=O)Cc2cc(NC(=O)Cn3cnnn3)ccc2O[C@@H]1CN(C)Cc1ccc(Cl)c(Cl)c1	2	/	/	/	13	69*
C[C@H](NC(=O)C[C@@H]1CC[C@@H](NS(=O)(=O)c2cccc(F)c2)[C@H](CO)O1)c1ccccc1	/	/	/	/	-2	/
CC(C)C#Cc1cnc2c(c1)C(=O)N([C@H](C)CO)C[C@@H](C)[C@@H](CN(C)Cc1ccccc1F)O2	/	/	/	/	0	0
CCCCCCCCCCn1c2c(c(=N)c3c1CCC3)CCC2	/	59*	71	-64*	/	/
CN(C)c1ccc(-c2nc3ccccc3c(=O)[nH]2)cc1	81*	-8	1	-27	66*	62*
